Measured values: the supplement of paper PMC8975748
Counter-ions that a name gives are not always drawn. ± gives the standard deviation of the averaged measurements.

Experiments:
[1] = system: Saccharomyces cerevisiae BY4741 SeMeCo community; experiment: mean cell size (pixel area) (pixels); higher = larger cells; details: 10 µM; 24 h; SM minimal medium
Method in brief: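 For 24 h, 70 µl of yeast culture diluted to OD600 = 0.3 from an overnight preculture at OD600 = 1.0 was kept in SM medium in 384-well plates acoustically predosed with drug, final 10 µM. The strain was Saccharomyces cerevisiae BY4741 forming a fluorescent community of four plasmids, each complementing one auxotrophy and carrying a fluorescent marker. Automated confocal microscopy of paraformaldehyde-fixed cells, analysed in Harmony, provided mean cell pixel area per well, which was averaged over 3 replicates. Same SeMeCo high-content imaging drug screen: Selleck FDA-approved drugs at 10 µM, 24 h in SM medium, 384-well plates, 3 replicates.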

[2] = system: Saccharomyces cerevisiae BY4741 SeMeCo community; experiment: z-score of prototroph abundance vs DMSO median; higher = larger share of this subpopulation than in DMSO controls; details: 10 µM; 24 h; SM minimal medium; subpopulation (auxotrophy): Prototroph
Method in brief: (§1)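 Four plasmids, each restoring a single auxotrophy and encoding a distinct fluorescent protein, were carried by a Saccharomyces cerevisiae BY4741 community. After overnight growth to OD600 1.0 and dilution to 0.3, 70 µl per well was grown for 24 h in minimal SM medium on 384-well plates acoustically predosed with library drugs at 10 µM final. Following paraformaldehyde fixation, automated confocal microscopy was used, with single-auxotroph fluorescent strains defining thresholds and autofluorescence correction. Subpopulation abundance was then scored as a z-score against the vehicle-well median.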

[3] = system: Saccharomyces cerevisiae BY4741 SeMeCo community; experiment: z-score of subpopulation abundance vs DMSO median, subpopulation auxotrophic for M; higher = larger share of this subpopulation than in DMSO controls; details: 10 µM; 24 h; SM minimal medium; subpopulation (auxotrophy): M
Method in brief: as §1

[4] = system: Saccharomyces cerevisiae BY4741 SeMeCo community; experiment: z-score of subpopulation abundance vs DMSO median, subpopulation auxotrophic for L; higher = larger share of this subpopulation than in DMSO controls; details: 10 µM; 24 h; SM minimal medium; subpopulation (auxotrophy): L
Method in brief: as §1

[5] = system: Saccharomyces cerevisiae BY4741 SeMeCo community; experiment: z-score of subpopulation abundance vs DMSO median, subpopulation auxotrophic for U; higher = larger share of this subpopulation than in DMSO controls; details: 10 µM; 24 h; SM minimal medium; subpopulation (auxotrophy): U
Method in brief: as §1

[6] = system: Saccharomyces cerevisiae BY4741 SeMeCo community; experiment: z-score of subpopulation abundance vs DMSO median, subpopulation auxotrophic for H; higher = larger share of this subpopulation than in DMSO controls; details: 10 µM; 24 h; SM minimal medium; subpopulation (auxotrophy): H
Method in brief: as §1

[7] = system: Saccharomyces cerevisiae BY4741 SeMeCo community; experiment: z-score of subpopulation abundance vs DMSO median, subpopulation auxotrophic for LU; higher = larger share of this subpopulation than in DMSO controls; details: 10 µM; 24 h; SM minimal medium; subpopulation (auxotrophy): LU
Method in brief: as §1

[8] = system: Saccharomyces cerevisiae BY4741 SeMeCo community; experiment: z-score of subpopulation abundance vs DMSO median, subpopulation auxotrophic for LM; higher = larger share of this subpopulation than in DMSO controls; details: 10 µM; 24 h; SM minimal medium; subpopulation (auxotrophy): LM
Method in brief: as §1

[9] = system: Saccharomyces cerevisiae BY4741 SeMeCo community; experiment: z-score of subpopulation abundance vs DMSO median, subpopulation auxotrophic for HU; higher = larger share of this subpopulation than in DMSO controls; details: 10 µM; 24 h; SM minimal medium; subpopulation (auxotrophy): HU
Method in brief: as §1

[10] = system: Saccharomyces cerevisiae BY4741 SeMeCo community; experiment: z-score of subpopulation abundance vs DMSO median, subpopulation auxotrophic for UM; higher = larger share of this subpopulation than in DMSO controls; details: 10 µM; 24 h; SM minimal medium; subpopulation (auxotrophy): UM
Method in brief: as §1

[11] = system: Saccharomyces cerevisiae BY4741 SeMeCo community; experiment: z-score of subpopulation abundance vs DMSO median, subpopulation auxotrophic for HL; higher = larger share of this subpopulation than in DMSO controls; details: 10 µM; 24 h; SM minimal medium; subpopulation (auxotrophy): HL
Method in brief: as §1

[12] = system: Saccharomyces cerevisiae BY4741 SeMeCo community; experiment: z-score of subpopulation abundance vs DMSO median, subpopulation auxotrophic for HLU; higher = larger share of this subpopulation than in DMSO controls; details: 10 µM; 24 h; SM minimal medium; subpopulation (auxotrophy): HLU
Method in brief: as §1

[13] = system: Saccharomyces cerevisiae BY4741 SeMeCo community; experiment: z-score of subpopulation abundance vs DMSO median, subpopulation auxotrophic for HLM; higher = larger share of this subpopulation than in DMSO controls; details: 10 µM; 24 h; SM minimal medium; subpopulation (auxotrophy): HLM
Method in brief: as §1

[14] = system: Saccharomyces cerevisiae BY4741 SeMeCo community; experiment: z-score of subpopulation abundance vs DMSO median, subpopulation auxotrophic for HUM; higher = larger share of this subpopulation than in DMSO controls; details: 10 µM; 24 h; SM minimal medium; subpopulation (auxotrophy): HUM
Method in brief: as §1

[15] = system: Saccharomyces cerevisiae BY4741 SeMeCo community; experiment: z-score of subpopulation abundance vs DMSO median, subpopulation auxotrophic for LUM; higher = larger share of this subpopulation than in DMSO controls; details: 10 µM; 24 h; SM minimal medium; subpopulation (auxotrophy): LUM
Method in brief: as §1

[16] = system: Saccharomyces cerevisiae BY4741 SeMeCo community; experiment: z-score of subpopulation abundance vs DMSO median, subpopulation auxotrophic for HLUM; higher = larger share of this subpopulation than in DMSO controls; details: 10 µM; 24 h; SM minimal medium; subpopulation (auxotrophy): HLUM
Method in brief: as §1

[17] = system: Saccharomyces cerevisiae BY4741 SeMeCo community; experiment: z-score of subpopulation abundance vs DMSO median, subpopulation auxotrophic for HM; higher = larger share of this subpopulation than in DMSO controls; details: 10 µM; 24 h; SM minimal medium; subpopulation (auxotrophy): HM
Method in brief: as §1

Row | Structure (SMILES) | mean cell size [1] | z-score of prototroph abundance [2] | z-score of subpopulation abundance [3] | z-score of subpopulation abundance [4] | z-score of subpopulation abundance [5] | z-score of subpopulation abundance [6] | z-score of subpopulation abundance [7] | z-score of subpopulation abundance [8] | z-score of subpopulation abundance [9] | z-score of subpopulation abundance [10] | z-score of subpopulation abundance [11] | z-score of subpopulation abundance [12] | z-score of subpopulation abundance [13] | z-score of subpopulation abundance [14] | z-score of subpopulation abundance [15] | z-score of subpopulation abundance [16] | z-score of subpopulation abundance [17]
1 | N=C(N)NC(=O)c1nc(Cl)c(N)nc1N [Amiloride HCl dihydrate] | 12.1 ± 0.19 | 1.39 | 3.23 | 0.68 | -3.02 | 0.83 | -3.52 | 2.66 | -2.8 | -3.7 | 0.71 | -1.34 | 0.23 | -1.45 | -1.62 | -0.95 | 
2 | CO/N=C(\C(=O)N[C@@H]1C(=O)N2C(C(=O)O)=C(COC(N)=O)CS[C@H]12)c1ccco1 [Cefuroxime sodium] | 12.47 ± 0.073 | 0.23 | 0.78 | -0.97 |  | -1.01 | -1.06 | -0.79 | -0.93 | 0.13 | -0.76 | -1.34 | -1.17 | -0.92 | -0.31 |  | -0.58
3 | CC(C)(O/N=C(\C(=O)N[C@@H]1C(=O)N2C(C(=O)[O-])=C(C[n+]3ccccc3)CS[C@H]12)c1csc(N)n1)C(=O)O [Ceftazidime] | 12 ± 0.14 | 0.11 | -0.44 | -0.23 | -0.24 | 0.63 | -0.93 | -0.09 | 0.43 | 0.27 | 0.02 | 0.34 | -0.39 | 0.14 | 0.05 | -0.76 | 
4 | CCn1cc(C(=O)O)c(=O)c2cnc(N3CCNCC3)nc21 [Pipemidic acid] | 12 ± 0.14 | -0.62 | 0.72 | -0.32 | 0.77 | -1.07 | 0.45 | 0.15 | -0.06 | 0.86 | 0.01 | -0.49 | -0.37 | 0.55 | 0.73 | 0.28 | 
5 | CC1=C(C(=O)O)N2C(=O)[C@@H](NC(=O)[C@H](N)c3ccccc3)[C@H]2SC1 [Cephalexin] | 12 ± 0.24 | -0.14 | 1.37 | 0.02 | -1.02 |  | -0.21 | 0.35 | -0.74 | -0.17 | 0.67 | -0.6 | -0.53 | 0.41 | -0.42 | -0.42 | 
6 | CN(C)CCC=C1c2ccccc2C=Cc2ccccc21 [Cyclobenzaprine HCl] | 12.59 ± 0.046 | -0.37 | 0 | -0.14 |  | -0.68 | -0.04 | 0.01 |  | 1.09 | -0.13 | -0.46 | 0.13 | -0.09 | -0.09 |  | -0.88
7 | Oc1c(I)cc(Cl)c2cccnc12 [Clioquinol] | 13.1 ± 0.49 | -17.7 | -0.87 | -0.06 |  |  | 10.4 | 5.23 | 16 | 6.49 | 9.34 | 41 | 119 | 16.6 | 9.68 |  | 37.7
8 | COc1ccc2c3c1O[C@H]1C[C@@H](O)C=C[C@@]31CCN(C)C2 [Galanthamine] | 12.47 ± 0.052 | -1.09 | 1.21 | 0.78 | -0.51 | 0.83 | 0.29 | 0.45 | 0.48 | 0.1 | 0.83 | 1.67 | 1.04 | 1.27 |  |  | 1.76
9 | CO/N=C(\C(=O)N[C@@H]1C(=O)N2C(C(=O)[O-])=C(C[n+]3cccc4c3CCC4)CS[C@H]12)c1csc(N)n1 [Cefpirome sulfate] | 12.5 ± 0.22 | -0.2 | 0.51 | 1.19 | -0.71 | 0.64 | -0.12 | 0.27 | -0.75 | 0.21 |  | -0.14 | -0.14 | 0 | 0.18 | 0.23 | 
10 | CS(=O)(=O)Nc1ccc([N+](=O)[O-])cc1Oc1ccccc1 [Nimesulide] | 12.5 ± 0.22 | 0.12 | -0.1 | 0.65 | -0.45 | -0.25 | 0.49 | 0.74 | -0.2 | -0.24 | 0.8 | 0.61 | -0.08 | 0.28 | 0.62 | 0.87 | 
11 | CCN(CC)CCOC(=O)c1ccc(N)cc1Cl [Chloroprocaine HCl] | 12.51 ± 0.1 | -0.55 | 0.42 | 0.95 | 0.25 | -0.3 | 0.13 | 0.62 | -0.26 | 0.74 | -0.09 | 0.39 | -0.23 | 0.14 | 0.45 | 0.58 | 
12 | COC(=O)C1=C(C#N)NC(C)=C(C(=O)OC(C)C)C1c1cccc([N+](=O)[O-])c1 (stereo not given) [Nilvadipine] | 12.6 ± 0.18 | 0.22 | 1.61 | -0.93 | -1.16 | 1.45 | -1.37 | -0.12 | -1.66 | -0.73 | -0.05 | -0.56 | 2.28 | -0.21 | -0.7 | 0.19 | 
13 | Cn1nnc(-c2ccc(-c3ccc(N4C[C@H](COP(=O)(O)O)OC4=O)cc3F)cn2)n1 [Tedizolid Phosphate] | 12.5 ± 0.29 | 1.14 | -0.15 | -1.36 | 0.63 | -0.61 | -0.94 | -2.14 | -0.46 | -0.77 | -0.86 | -0.8 | -0.8 | -0.98 | -1.05 | -0.73 | 
14 | O=C(NCCO[N+](=O)[O-])c1cccnc1 [Nicorandil] | 12.4 ± 0.13 |  | -0.48 | 0.07 | -0.31 | -0.28 | 0.21 | -0.01 | -0.39 | -0.61 | -0.84 | 0.08 | -0.83 | -0.48 | -0.44 |  | -0.61
